GLP1R ag: agonists of human GLP-1 receptor. HEK293 GLP-1R CRE-luciferase, luminescence, 4-6 h; cells express a hypersensitive GLP-1R form. P43220. Potency, µM (series often up to 45.6 µM), for inactives: top-dose activation, hits mostly activators. 0.007% of 380,000 active. AID 624172; note: potency is the fitted concentration of half-maximal effect; % of control where 0% means no effect
GLP1R cytotox: cytotoxicity counter-screen for GLP-1 receptor inverse agonists; Potency, µM (doses to about 38.3 µM), without a hit: at the top dose activity change, negative = inhibition, hits mostly inhibitors; 0.13% of 410,000 active; HEK293 cAMP-luciferase reporter cells, luminescence, 24 h;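 note: loss of luciferase light is scored as toxicity; potency is the fitted concentration of half-maximal effect; % is set by controls: 0 for no effect and ±100 for the full control effect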
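Cells in DMEM/10% Nu serum/1% pen-strep, 1536-well format. Pre-incubated 12 h, dosed with 23 nL compound, incubated a further 24 h. Luciferase detection, 12 min at room temp, luminescence.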
GLP1R inv ag: GLP-1 receptor (human) inverse agonism | P43220 | HEK293 GLP-1R CRE-luciferase, luminescence, 24 h; GLP-1R form is constitutively active | Potency, µM (titrated, usually from 38.3 µM), for the others: at the top dose activity change, negative = inhibition, usual class: inhibitors | 1.6% of 410,000 active | AID 624417; note: potency is the fitted concentration of half-maximal effect; % is set by controls: 0 for no effect and ±100 for the full control effect; nearly all actives have a fitted effect of over 55% in size
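Inverse agonists were sought by their lowering of basal cAMP reporter luciferase output in HEK293 cells stably carrying constitutively active human GLP-1R, after 24 h compound treatment.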
PTHR1 agonist: activates the human parathyroid hormone receptor PTHR1; 0.075% of 410,000 active; AID 743266; HEK293 GP2 PTHR1 cells, GloSensor cAMP luminescence, 1 h; Potency, µM (top dose mostly 115 µM), without a hit: top-dose activation, actives largely listed as activators; note: potency is the fitted concentration of half-maximal effect; nearly all actives have a fitted effect of over 55% in size
Target sequence (Q03431 whole entry, looked up): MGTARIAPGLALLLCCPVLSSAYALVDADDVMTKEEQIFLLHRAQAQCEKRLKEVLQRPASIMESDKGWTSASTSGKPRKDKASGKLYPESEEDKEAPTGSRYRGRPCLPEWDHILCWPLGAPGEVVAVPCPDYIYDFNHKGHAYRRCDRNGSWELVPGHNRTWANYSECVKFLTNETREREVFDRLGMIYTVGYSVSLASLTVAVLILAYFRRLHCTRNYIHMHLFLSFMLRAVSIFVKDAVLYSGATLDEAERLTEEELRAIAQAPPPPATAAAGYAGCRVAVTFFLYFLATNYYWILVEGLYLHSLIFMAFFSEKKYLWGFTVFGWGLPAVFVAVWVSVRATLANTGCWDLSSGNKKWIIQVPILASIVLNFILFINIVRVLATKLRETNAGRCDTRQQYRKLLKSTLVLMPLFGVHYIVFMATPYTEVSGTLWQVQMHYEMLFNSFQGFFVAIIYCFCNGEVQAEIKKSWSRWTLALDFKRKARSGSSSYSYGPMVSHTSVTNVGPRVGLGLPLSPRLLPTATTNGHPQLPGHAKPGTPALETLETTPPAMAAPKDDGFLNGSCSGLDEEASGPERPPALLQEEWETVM
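HEK-293-derived GP2 cells expressing PTHR1 and a GloSensor cAMP reporter, 3,000/well, plated overnight, given luciferin plus IBMX (each 0.5 mM as added) for 1 h at 37 °C, then compound for 1 h at 37 °C. Luminescence was read after 15 min at room temperature.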
TRHR enhancer-1: allosterically enhances the human TRH receptor | P34981 | TRHR cells, fluo-8 calcium fluorescence, EC20 TRH enhancement | enhancement, % at 2 µM | 0.66% of 360,000 active | AID 493056; in the data active = enhancement above about 30%; note: 0% is about no effect
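Enhancer read-out: after compound pinning and an initial kinetic agonist-mode read, an EC20 of TRH (10 nM final) was injected and fluo-8 calcium signal (Ex 480/Em 530) followed at 1 s/cycle for 100 cycles in TRHR-expressing cells.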
TRHR agonist-1: TRH receptor (human) agonism; 0.18% of 360,000 active; AID 493084; P34981; TRHR cells, calcium flux fluo-8, FDSS agonist mode; activation, % at 2 µM; in the data active = activation above about 30%; note: 0% is about no effect
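Fluo-8-loaded TRHR cells; 10 s baseline, compound added, kinetic Ca2+ fluorescence read 1/s, agonist mode.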
TRHR enhancer-2: human TRH receptor allosteric enhancement confirmation. TRH receptor cell assay, enhancer confirmation qHTS. activity change, negative = inhibition, % at 46.1 µM. shares compounds with TRHR enhancer-1. 970 tested, under 10 active;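 note: compound effect scored on response to added TRH at EC20 of 10 nM; 0% is about no effect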
TRHR agonist-2: human TRH receptor agonism confirmation; TRHR-expressing cells, agonist activation read-out; shares compounds with TRHR enhancer-1; Potency, µM (doses to about 46.1 µM), for the others: top-dose activation, actives largely listed as activators; 8% of 970 active; note: potency is the fitted concentration of half-maximal effect; 0% is about no effect; nearly all actives have a fitted effect of over 75% in size
* hit, by the source's call; i = inactive; ? = inconclusive; nt = no result given; [ ] = remark or other dose. This is a sample that favours compounds with a hit; in the whole collection about 2.4% have one here. Unless noted, calls come from the whole dose curve; as a rule, active = well fitted curve in the direction sought with a large enough effect; inconclusive = small, poorly fitted or top-dose-only effect, or another doubt; inactive = no such curve, though single readings can be large; an effect the other way counts as inactive or inconclusive.

SMILES	GLP1R ag	GLP1R cytotox	GLP1R inv ag	PTHR1 agonist	TRHR enhancer-1	TRHR agonist-1	TRHR enhancer-2	TRHR agonist-2
Cc1ccc(C)c(N2CCN(C(=O)Cn3cnc4nc5c(cc4c3=O)CCCC5)CC2)c1	nt	3%	-2%	-91%	0	0	nt	nt
O=C(CNCc1ccccc1Cl)Nc1ccc(C(=O)N2CCCCC2)cc1	6%	46%	-9%	-21%	41*	-1	0	-1%
COc1ccc(-c2noc3c2-c2nc(-c4ccc(C)cc4)sc2CC3)cc1	2%	1%	18%	-8%	nt	nt	nt	nt
Cc1cc(NC(=O)COC(=O)C2CC2)ccc1Br	-1%	2%	?	-25%	5	0	nt	nt
N#Cc1ccc(CN2CCN(C(=O)c3cn(Cc4ccccc4)nc3-c3cccnc3)CC2)cc1	9%	-1%	0%	-10%	6	0	nt	nt
CCCCC(=O)N(c1ccc(C(=O)O)cc1)c1nc(-c2ccc(Cl)cc2)c(CC)s1	-2%	2%	48%	-38%	63*	0	-17	?
COC(=O)Cc1c(O)ccn(CCc2ccccc2)c1=O	0%	-3%	1%	-16%	51*	2	2	5%
CS(=O)(=O)N1CC2CCCN2c2cc(C(F)(F)F)ccc21 (configuration not stated)	-6%	0%	2%	-16%	-3	-1	nt	nt
COc1cc(OC)cc(C(=O)Nc2cccnc2)c1	15%	-16%	15%	-7%	50*	0	-1	3%
Cc1ccc(NC(=O)[C@@H]2CCC(=O)N2C2OC(=O)c3ccccc32)cc1Cl (some centres not stated)	29%	1%	48%	i	68*	0	-5	7%
COc1ccc2nc(N(Cc3cccnc3)C(=O)C3CCCCC3)sc2c1	nt	-3%	?	-31%	5	0	nt	nt
COc1ccc(C(=O)Nc2cc(C)on2)c(OC)c1	6%	-2%	12%	-37%	9	-1	nt	nt
CC(=O)Oc1ccc(-c2cccc(C(=O)NCCO)c2)cc1	5%	0%	16%	i	43*	0	-2	-1%
C=CCn1c(=O)n(C(=O)OCC)c2cc(Br)ccc21	15%	0%	17%	0%	66*	1	-7	1%
C=C1C(=O)O[C@H]2[C@H]1[C@@H](O)CC(=C)[C@@H]1CC(=O)[C@@H](C)[C@H]21	2%	?	?	i	52*	1	-6	1%
Cc1cccc(NCc2nnc(-c3ccccc3)o2)c1C	9%	-1%	?	-35%	-2	0	nt	nt
COc1ccc(N2CCN(CCNC(=O)CCCn3c(=O)[nH]c4cc(Cl)ccc4c3=O)CC2)cc1	-9%	8%	-10%	i	-5	0	nt	nt
COc1ccc2nc(C)cc(Nc3ccc(N4CCOCC4)cc3)c2c1	-1%	?	?	0%[57.5 µM]	-3	-1	nt	nt
Cc1ccc(NC(=O)C2CC(=O)n3c(nc4ccccc43)N2)cc1Cl (configuration not stated)	3%	13%	-6%	i	45*	1	-2	2%
COC(=O)NNC(=O)COc1cc(C)c(Br)cc1C(C)C	2%	-2%	?	i	-12	0	nt	nt
COc1cc(O)c(C(CC(=O)N2CCCC2)c2cc(OC)c(OC)c(OC)c2)c(OC)c1 (configuration not stated)	8%	?	17%	i	49*	-1	-3	7%
COc1ccc(-c2nc3cc(C)ccn3c2NC(=O)c2c(F)cccc2Cl)cc1	-2%	6%	0%	i	56*	2	?	5%
CSc1ccc(/C=N/NC(=O)c2ccc3nc[nH]c3c2)cc1	-4%	-20%	-4%	-8%	nt	nt	nt	nt
COc1cc(C(=O)N2CCc3ccccc32)cc(OC)c1OC	-4%	-4%	-27%	i	-4	0	nt	nt
COc1ccccc1C(=O)Nc1ccnn1C1CCN(C/C=C/c2ccc(F)cc2)CC1	-3%	?	?	-18%	47*	-1	2	1%
SMILES	GLP1R ag	GLP1R cytotox	GLP1R inv ag	PTHR1 agonist	TRHR enhancer-1	TRHR agonist-1	TRHR enhancer-2	TRHR agonist-2
COc1ccccc1NC(=S)NC1CCCCC1	0%	-1%	-19%	-18%	-1	0	nt	nt
CCCCN1C(C(=O)c2ccccc2)=C(OC(=O)CC)c2ccccc2S1(=O)=O	nt	-30%	?	-93%	-1	0	nt	nt
COc1ccc(C(=O)OCC(=O)NCC2CCCCC2)cc1F	-5%	17%	17%	-39%	41*	-1	3	1%
O=C(CSc1nnc(-c2ccc(Cl)cc2)n1-c1ccc(Cl)cc1)N/N=C/c1ccco1	-4%	-4%	?	i	48*	-1	13	0%
O=C(NCc1cccs1)c1ccc(Cn2c(SCc3ccccc3)nc3cccnc32)cc1	nt	3%	-18%	-20%	23	-1	nt	nt
COc1ccc(CC(=O)N(Cc2ccccc2)c2cccc(C)c2)cc1OC	18%	-10%	?	-2%	3	-1	nt	nt
COc1ccc(CC2(CO)CCN(Cc3cccc4nccnc34)CC2)cc1	5%	-4%[7.66 µM]	-2%[7.66 µM]	i	-1	0	nt	nt
Oc1ccc(C(c2nnnn2C2CCCC2)N2CCc3ccccc3C2)cc1 (configuration not stated)	1%	1%	?	i	1	45*	-12	1%
CCOC(=O)N1CCN(C(=O)c2oc3ccc(S(=O)(=O)N4CCCCC4)cc3c2C)CC1	6%	-20%	7%	-5%[57.5 µM]	6	0	nt	nt
CCc1nc2c(cnn2-c2ccc(C)cc2)c(=O)n1Cc1ccccc1	-2%	3%	?	-17%	-12	0	nt	nt
CCc1ccc(C(=O)NCC2COc3ccccc3O2)o1 (configuration not stated)	15%	3%	8%	-24%[57.5 µM]	60*	0	-8	1%
O=C(CCN1C(=O)c2ccccc2C1=O)Nc1ccccc1C(F)(F)F	4%	16%	3%	-4%	-1	0	nt	nt
CCOc1ccccc1N1CC(C(=O)Nc2cccc(S(=O)(=O)N3CCCCC3)c2)CC1=O (configuration not stated)	-2%	-5%[7.66 µM]	-14%[7.66 µM]	-23%	74*	0	-9	4%
COc1ccccc1C(=O)N1CCN(Cc2cn[nH]c2-c2ccc(F)cc2F)CC1	1%	2%	0%	i	57*	-1	-5	0%
N#Cc1cc(-c2ccccc2)nc(NN)n1	-6%	?	?	-56%	48*	0	-16	-1%
